# About 120 (0.035%) of roughly 340,000 compounds were called active.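 Rule for the calls: active = mean replicate inhibition at least 50% and at least half of replicates individually reaching 50%; inconclusive = only one of the two criteria met; inactive = neither criterion met.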 What follows is part of a selection rich in actives, with near analogues and random picks from the rest.
# Assay: E. coli Tat export inhibitors, primary screen, MC4100, TorA-mCherry reporter, fluorescence, single point (AID 488895);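 note: exported cargo escapes ClpAP degradation while cytoplasmic cargo is degraded and loses fluorescence; 0% = median of neutral control wells and 100% = median of NaSCN control wells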
# Conditions: at 10 µM, stronger effect = higher value
row,Structure (SMILES),inhibition
1,CCn1cc(C(=O)NCCC(=O)NCCO)c(=O)c2cc3c(cc21)OCO3,0.475% (inactive)
2,C=CCn1c(SCc2c(C(=O)OC)sc(N)c2C(=O)OC)nnc1-c1ccc(Cl)cc1,0.305% (inactive)
3,COc1ccccc1NC(=O)c1cc(N2C(=O)C3C4CCC(C4)C3C2=O)ccc1Cl (stereo not given),-14.7% (inactive)
4,C=CCn1c(SCC(=O)Nc2ccc(NC(C)=O)cc2)nc2sc(C)c(C)c2c1=O,-0.334% (inactive)
5,CS(=O)(=O)N(CC(=O)N1CCOCC1)c1ccc2c3c(cccc13)CC2,2.34% (inactive)
6,COC(=O)c1c(C)oc(C)c1S(=O)(=O)Nc1ccc(C(C)C)cc1,8.29% (inactive)
7,CC(C)CC(O)C1CCN(C(=O)CCc2nnc(-c3ccc4c(c3)OCO4)o2)CC1 (stereo not given),-2.64% (inactive)
8,COC(CCN(C)C)(c1ccccc1)c1ccccc1,-2.82% (inactive)
9,CC(=O)Nc1ccc(OCCC[n+]2cccc(C(=O)[O-])c2)cc1,0.863% (inactive)
10,COc1ccc(NC(=O)CSc2nc(NS(=O)(=O)c3ccc(C)cc3)cc(=O)[nH]2)cc1,0.509% (inactive)
11,COc1cc(NS(=O)(=O)c2ccc(NC(=O)c3ccc([N+](=O)[O-])cc3)cc2)ncn1,-6.48% (inactive)
12,COc1ccc(-c2nonc2NC(=O)c2oc3ccc(F)cc3c2C)cc1OC,-6.3% (inactive)
13,OC(COc1ccc(F)cc1Cl)CN1CCc2ccccc2C1 (stereo not given),3.62% (inactive)
14,CNC(=O)c1nnc(Cc2ccc(Cl)cc2)o1,-1.7% (inactive)
15,CC1C(=O)Nc2ccc(S(=O)(=O)N3CCN(c4ccccc4F)CC3)cc2NC1=O (stereo not given),2.39% (inactive)
16,CCn1c(CC(=O)Nc2ccccc2)nnc1SCC(=O)N1CCOCC1,-5.24% (inactive)
17,CCN1CCN(C(=O)N[C@@H](C(=O)N[C@@H]2C(=O)N3C(C(=O)O)=C(CSc4nnnn4C)CS[C@H]23)c2ccc(O)cc2)C(=O)C1=O,-0.914% (inactive)
18,Cc1oc2cc3oc(=O)ccc3cc2c1C,-9.08% (inactive)
19,O=C(CNC(=O)c1cc(S(=O)(=O)N2CCOCC2)ccc1N1CCCC1)Nc1ccc(F)c(F)c1,-7.06% (inactive)
20,c1ccc2c(-c3nn4nnnc4c4ccccc34)cccc2c1,13.5% (inactive)
21,NC(=O)C1(N2CCCCC2)CCN(C(=O)c2ccc(C#Cc3ccccc3)o2)CC1,-3.45% (inactive)
22,CCn1cc(/C=C(\NC(=O)c2cc(OC)c(OC)c(OC)c2)C(=O)N2CCN(C)CC2)c2ccccc21,6.75% (inactive)
23,CC(=O)N1CCSc2ccc(S(=O)(=O)N3CCC(C)CC3)cc21,2.03% (inactive)

row,Structure (SMILES),inhibition
1,COc1ccccc1CNS(=O)(=O)c1c(C)[nH]c(C)c1C(=O)N1CCCCC1,-2.57% (inactive)
2,CN(CCc1ccccc1)C(=O)c1cccc(NC(=O)Cc2cccc(NC(=O)C3CCCN(C(=O)C4CCC4)C3)c2)c1 (stereo not given),2.65% (inactive)
3,CC1CCCN(C(=O)c2ccc3c(c2)C(=O)N(CCC2=CCCCC2)C3=O)C1 (stereo not given),5.37% (inactive)
4,COc1ccccc1N1CCN(C(=O)C2Cc3ccccc3CN2C(=O)c2ccco2)CC1 (stereo not given),-8.37% (inactive)
5,Cc1ccc(NC(=O)CN(C)C(=O)c2ccc(Cl)c(S(=O)(=O)NCc3ccco3)c2)cc1,-9.55% (inactive)
6,CC1(C)CC(=O)C(CC(=O)N2CCC(Cc3ccccc3)CC2)C(=O)C1,3.6% (inactive)
7,O=C(COC(=O)c1ccc(N2CCCC2=O)cc1)c1ccc(OC(F)F)cc1,6.18% (inactive)
8,COc1ccc(COCCN2CCN(S(=O)(=O)c3ccccc3)CCC2=O)cc1,1.02% (inactive)
9,COCCNc1nc(N)c([N+](=O)[O-])c(NCCO)n1,-3.96% (inactive)
10,CC1Cc2ccccc2N1C1=CC(=O)CC(C)(C)C1 (stereo not given),-0.619% (inactive)
11,O=C(/C=N/O)Nc1ccccc1,1.32% (inactive)
12,CC(C)[C@H](NC(=O)N1CCn2c1nc1ccccc12)C(=O)NC1CC1,3.55% (inactive)
13,CC(C)(C)S(=O)(=O)N1Cc2cc(CO)cc(CCO)c2[C@H]1CCO,-5.8% (inactive)
14,CC(CCN1CCN=C1N(C)C)c1ccccc1 (stereo not given),1.28% (inactive)
15,CC(C)c1ccc(NC(=O)C2CCCN(S(=O)(=O)c3cccnc3)C2)cc1 (stereo not given),-2.58% (inactive)
16,COc1cc2c(cc1OC)C(c1ccccc1Br)NC(=O)C2 (stereo not given),4.97% (inactive)
17,CCOC(=O)N1CCN(C(=O)c2ccccc2N(Cc2ccccc2)S(=O)(=O)c2ccc(OC)cc2)CC1,-2.32% (inactive)
18,COc1ccccc1C(=O)N/C(=C/c1ccc2c(c1)OCO2)C(=O)Nc1cccc(C(=O)O)c1,0.855% (inactive)
19,CCn1cc(C(=O)NCCO)c(=O)c2cc(F)c(N3CCN(C)CC3)cc21,81.4% (active)
20,CCC(C)Sc1nc(C)nc2c1c(=O)n(C)c(=O)n2C (stereo not given),-2.92% (inactive)
21,CC1(C)C(=O)CCC2(C)C1=CCC1C2C(=O)CC2(C)C1CCC2(O)C(=O)CO (stereo not given),-1.57% (inactive)
22,O=S(=O)(c1ccc(F)cc1)n1ccc(-c2cnc(-c3ccccc3)s2)n1,1.96% (inactive)
23,CC(=O)c1ccc(NC(=O)C(C)OC(=O)c2ccc(NS(=O)(=O)c3ccc4[nH]c(=O)[nH]c4c3)cc2)cc1 (stereo not given),-1.62% (inactive)

row,Structure (SMILES),inhibition
1,CC(=O)NC(=S)NNC(=O)c1ccc(Br)cc1,10.8% (inactive)
2,COCCCC1CCN(C(=O)C2CCC(=O)N(C3CCCCCC3)C2)CC1 (stereo not given),1.02% (inactive)
3,Cc1cc(C)cc(C(=O)N2CCN=C2SCc2ccc([N+](=O)[O-])cc2)c1,7.58% (inactive)
4,O=C(Nc1nnc(C2=COCCO2)o1)c1ccc([N+](=O)[O-])s1,-7.65% (inactive)
5,CCn1cc(S(=O)(=O)c2cccc(C)c2)c(=O)c2cc(F)c(N3CCN(C)CC3)cc21,-3.59% (inactive)
6,CCCn1c(SCC(=O)c2ccc3c(c2)OCCO3)nnc1C(C)C,1.9% (inactive)
7,CC1CCN(C(=S)NC2CC3CCC2C3)CC1 (stereo not given),-4.26% (inactive)
8,Cc1cc(N2CCCC2=O)cc(C)c1S(N)(=O)=O,-6.67% (inactive)
9,COc1ccc(NC(=O)c2cc([N+](=O)[O-])ccc2NC(=O)CNC2CCCCC2C)c(OC)c1 (stereo not given),3.4% (inactive)
10,Cc1ccc(S(=O)(=O)N2CCN(C(=O)COC(=O)CNC(=O)c3ccc(C(C)(C)C)cc3)CC2)c(C)c1,6.64% (inactive)
11,Oc1ccccc1-c1cc(-c2ccc(Cl)cc2)n[nH]1,-12.8% (inactive)
12,O=C1CCC/C(=N\NC(=O)NC2CCCCC2)C1,4.42% (inactive)
13,O=C1OCC2=C1C(c1ccc(Cl)cc1)c1cc3c(cc1O2)OCO3 (stereo not given),2.92% (inactive)
14,COCCCNC(=O)C1CC(=O)N(CCc2ccc(F)cc2)C1 (stereo not given),3.6% (inactive)
15,COc1cccc(-c2ccc(SCC(=O)N3CCN(c4ccccc4)CC3)nn2)c1,2.75% (inactive)
16,O=C(CCc1nnc2ccc(NCc3ccccc3Cl)nn12)NCC1CCN(C2CCCC2)C1 (stereo not given),1.11% (inactive)
17,O=C(NCc1ccco1)c1ccc(NS(=O)(=O)c2cccc([N+](=O)[O-])c2)cc1,-12.7% (inactive)
18,CCCCNC(=O)c1cn(CC)c2cc(N3CCN(C(=O)c4ccco4)CC3)c(F)cc2c1=O,-4.43% (inactive)
19,CCn1c(SCC(=O)c2ccc(Cl)s2)nnc1-c1cccs1,-0.241% (inactive)
20,Cc1cc(C)c(OCCN2CC(C)OC(C)C2)c(Br)c1 (stereo not given),24.1% (inactive)
21,CCCOc1ccc2c3c(c(=O)oc2c1OCCC)CCC3,14.7% (inactive)
22,Cn1c(SCC(=O)N2CCCCC2)nc2c(c1=O)SCC2,1.18% (inactive)
23,O=C(CNC(=O)OCc1ccccc1)NC1CCCCNC1=O (stereo not given),10.8% (inactive)

row,Structure (SMILES),inhibition
1,Cc1ccc(Cl)cc1NC(=O)COC(=O)C1CCCCC1,6.67% (inactive)
2,O=P(O)(CP(=O)(c1ccccc1)c1ccccc1)c1ccccc1O,-10.9% (inactive)
3,CC(OC(=O)c1ccc(-n2cnnn2)cc1)C(=O)NCc1ccccc1 (stereo not given),-2.55% (inactive)
4,CCNC(=O)CC1C(=O)N(c2ccc(OC)cc2)C(=S)N1CCc1ccncc1 (stereo not given),5.06% (inactive)
5,Cn1c(SCC(=O)N2CCCC2)nnc1-c1ccc2c(c1)OCO2,-0.749% (inactive)
6,COC(=O)c1cc(NC(=O)CC2C(=O)NCCN2C(=O)c2ccc(F)cc2)cc(C(=O)OC)c1 (stereo not given),-6.39% (inactive)
7,C=C1c2c(Cl)ccc(O)c2C(O)=C2C(=O)[C@]3(O)C(O)=C(C(N)=O)C(=O)[C@@H](N(C)C)[C@@H]3[C@@H](O)C12 (stereo not given in full),28.9% (inactive)
8,CCOC(=O)c1sc2nc(C)nc(SCC(N)=O)c2c1C,-4.58% (inactive)
9,COc1ccc(-c2nn(C)c(=O)c3ccccc23)cc1CNC(=O)C1CCCCC1,5.51% (inactive)
10,COc1ccc(Br)cc1/C=N/Nc1ccc(S(=O)(=O)Nc2ccccc2C(=O)O)cc1[N+](=O)[O-],-2.56% (inactive)
11,Cc1ccc(CSCC2Nc3ccc(C(=O)N4CCN(c5ccc(F)cc5)CC4)cc3NC2=O)cc1 (stereo not given),-4.6% (inactive)
12,O=C1C(Cl)=C(Oc2ccccc2)C(=O)c2ccccc21,-14.1% (inactive)
13,CC1CN(C(=S)Nc2ccccc2F)CC(C)O1 (stereo not given),6.69% (inactive)
14,O=C(NCCO)C(=O)NCC(c1ccc2c(c1)OCO2)N1CCN(c2ccc(F)cc2)CC1 (stereo not given),0.936% (inactive)
15,CC(C)CN(CC(C)C)C(=O)CN1c2cccc3cccc(c23)S1(=O)=O,0.144% (inactive)
16,CCCCCCn1cc(C(=O)O)c(=O)c2cc(F)c(N3CCCCC3)cc21,4.11% (inactive)
17,CCc1c(O)cc2n(c1=O)-c1ccccc1C2(C)C,-2.57% (inactive)
18,Cc1nn(C)c(Oc2ccc(Cl)cc2)c1C=O,-0.515% (inactive)
19,NC(=O)CCC(NS(=O)(=O)c1ccc(Cl)cc1)C(=O)NCc1ccccc1Cl (stereo not given),-7.83% (inactive)
20,COCCCNC(=O)CCc1nc2cccnc2n1Cc1ccc(OC)cc1,5.25% (inactive)
21,CCC(=O)N1c2ccccc2NC2=C(C(=O)CCC2)C1c1ccco1 (stereo not given),-4.89% (inactive)

# From PubChem BioAssay AID488895 (Broad Institute, 2010)
